Experimental data published in PubChem BioAssay AID1159580 (chemical genetic matrix, 2015).
Several values for one entry are separate records, joined by “and”; a condition that tells them apart may be missing. Identical values can stand only once. Among all 5,500 compounds or so, about 2,000 (36%) were called active. Another 18% or so got no clear call; they are omitted. Rule as the data show it: active = normalized growth mostly below about 0.91 (no sharp cut-off); inconclusive = no clear call, values can overlap the other calls; inactive = mostly above about 0.92. Some of the results follow.

Assay: chemical genetic growth profiling, strain panel (AID 1159580);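 also: tested at 20 µM; growth read once vehicle control cultures reached saturation at 30 °C; 1 = growth at the plate median or of vehicle wells; lower values mean less growth of the strain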
Conditions: S. cerevisiae deletion strains, growth OD

Measured: normalized growth

CN(C)[C@@H]1C(=O)C(C(N)=O)=C(O)[C@@]2(O)C(=O)C3=C(O)c4c(O)ccc(Cl)c4[C@@](C)(O)[C@H]3C[C@@H]12
inactive: locus YAL013W, strain DEP1, stronger effect = lower value 1.01 | locus YAL021C, strain ccr4, stronger effect = lower value 0.956 | locus YAL026C, strain drs2, stronger effect = lower value 0.983 | locus YAL030W, strain snc1, stronger effect = lower value 0.981 | locus YBL061C, strain skt5, stronger effect = lower value 0.98 | locus YBR009C, strain hhf1, stronger effect = lower value 0.979 | locus YBR021W, strain FUR4, stronger effect = lower value 0.961 | locus YBR023C, strain chs3, stronger effect = lower value 0.993 | locus YBR171W, strain sec66, stronger effect = lower value 0.979 | locus YBR229C, strain ROT2, stronger effect = lower value 1.01 | locus YBR231C, strain swc5, stronger effect = lower value 0.986 | locus YBR279W, strain paf1, stronger effect = lower value 0.987 | locus YCL011C, strain gbp2, stronger effect = lower value 0.967 | locus YCL016C, strain dcc1, stronger effect = lower value 0.967 | locus YCL029C, strain bik1, stronger effect = lower value 1.02 | locus YCL069W, strain vba3, stronger effect = lower value 0.986 | locus YCR088W, strain abp1, stronger effect = lower value 0.988 | locus YDL005C, strain med2, stronger effect = lower value 0.985 | locus YDL035C, strain GPR1, stronger effect = lower value 0.976 | locus YDL040C, strain nat1, stronger effect = lower value 0.983 | locus YDL074C, strain BRE1, stronger effect = lower value 0.968 | locus YDL101C, strain DUN1, stronger effect = lower value 1 | locus YDL185W, strain tfp1, stronger effect = lower value 1.01 | locus YDL192W, strain arf1, stronger effect = lower value 0.97 | locus YDR001C, strain nth1, stronger effect = lower value 0.969 | locus YDR069C, strain doa4, stronger effect = lower value 0.947 | locus YDR101C, strain arx1, stronger effect = lower value 0.996 | locus YDR137W, strain rgp1, stronger effect = lower value 0.957 | locus YDR150W, strain NUM1, stronger effect = lower value 1 | locus YDR159W, strain sac3, stronger effect = lower value 0.968 | locus YDR162C, strain NBP2, stronger effect = lower value 1 | locus YDR195W, strain ref2 0.945 | locus YDR297W, strain sur2, stronger effect = lower value 0.991 | locus YDR318W, strain mcm21, stronger effect = lower value 1 | locus YDR334W, strain swr1, stronger effect = lower value 0.968 | locus YDR335W, strain msn5, stronger effect = lower value 0.98 | locus YDR388W, stronger effect = lower value 1.01 | locus YDR392W, strain spt3, stronger effect = lower value 0.895 | locus YDR502C, strain sam2, stronger effect = lower value 1.01 | locus YEL003W, strain gim4, stronger effect = lower value 0.973 | locus YEL037C, strain rad23, stronger effect = lower value 0.983 | locus YEL061C, strain CIN8 (second series), stronger effect = lower value 0.986 | locus YEL061C, strain CIN8, stronger effect = lower value 0.996 | locus YER015W, strain faa2, stronger effect = lower value 0.977 | locus YER016W, strain bim1, stronger effect = lower value 0.984 | locus YER110C, stronger effect = lower value 1.01 | locus YER111C, strain swi4, stronger effect = lower value 0.977 | locus YER155C, strain BEM2 (second series), stronger effect = lower value 0.95 | locus YER155C, strain BEM2, stronger effect = lower value 1.02 | locus YER167W, strain BCK2, stronger effect = lower value 1.01 | locus YFR010W, strain ubp6, stronger effect = lower value 0.972 | locus YGL078C, strain dbp3, stronger effect = lower value 0.994 | locus YGL086W, strain mad1, stronger effect = lower value 0.981 | locus YGL167C, strain pmr1, stronger effect = lower value 0.959 | locus YGL173C, strain kem1, stronger effect = lower value 0.985 | locus YGL227W, strain vid30, stronger effect = lower value 0.984 | locus YGL240W, strain doc1, stronger effect = lower value 0.982 | locus YGL248W, strain PDE1, stronger effect = lower value 0.942 | locus YGL253W, strain hxk2, stronger effect = lower value 0.974 | locus YGR078C, strain PAC10, stronger effect = lower value 0.976 | locus YGR135W, strain pre9, stronger effect = lower value 0.994 | locus YGR252W, strain gcn5, stronger effect = lower value 1 | locus YHR013C, strain ard1, stronger effect = lower value 0.98 | locus YHR027C, strain rpn1, stronger effect = lower value 0.981 | locus YHR030C, strain SLT2, stronger effect = lower value 1.01 and 1.03 | locus YHR079C, strain IRE1 (second series), stronger effect = lower value 1.01 | locus YHR079C, strain IRE1, stronger effect = lower value 1.1 | locus YHR094C, strain hxt1, stronger effect = lower value 1.01 | locus YHR129C, strain ARP1, stronger effect = lower value 0.99 | locus YHR142W, strain chs7, stronger effect = lower value 0.986 | locus YHR200W, strain rpn10, stronger effect = lower value 0.987 | locus YIL066C, strain RNR3, stronger effect = lower value 0.922 | locus YIL073C, strain SPO22, stronger effect = lower value 0.976 | locus YIL125W, strain kgd1, stronger effect = lower value 0.998 | locus YIR030C, strain dcg1, stronger effect = lower value 1.01 | locus YJL092W, strain hpr5, stronger effect = lower value 0.971 | locus YJL095W, strain BCK1 (second series), stronger effect = lower value 0.971 | locus YJL095W, strain BCK1, stronger effect = lower value 0.981 and 1.04 | locus YJL115W, strain asf1, stronger effect = lower value 0.96 | locus YJL129C, strain trk1, stronger effect = lower value 0.991 | locus YJL134W, strain LCB3, stronger effect = lower value 1.01 | locus YJL154C, strain vps35, stronger effect = lower value 0.973 | locus YJL164C, strain tpk1, stronger effect = lower value 0.961 | locus YJL166W, strain qcr8, stronger effect = lower value 0.97 | locus YJL168C, strain set2, stronger effect = lower value 1 | locus YJL187C, strain SWE1 (second series), stronger effect = lower value 0.988 | locus YJR043C, strain POL32, stronger effect = lower value 0.971 | locus YJR066W, strain TOR1, stronger effect = lower value 0.972 | locus YJR075W, strain HOC1, stronger effect = lower value 1 | locus YKL009W, strain mrt4, stronger effect = lower value 1.02 | locus YKL068W, stronger effect = lower value 1 | locus YKL085W, strain MDH1 (second series), stronger effect = lower value 1.01 | locus YKL085W, strain MDH1, stronger effect = lower value 1.01 | locus YKL160W, strain elf1, stronger effect = lower value 0.962 | locus YKR001C, strain vps1, stronger effect = lower value 0.978 | locus YKR026C, strain gcn3, stronger effect = lower value 0.975 | locus YKR091W, strain srl3, stronger effect = lower value 0.985 | locus YLL001W, strain dnm1, stronger effect = lower value 0.976 | locus YLL026W, stronger effect = lower value 0.987 | locus YLL041C, strain sdh2, stronger effect = lower value 0.97 | locus YLR027C, strain aat2, stronger effect = lower value 0.987 | locus YLR039C, strain RIC1, stronger effect = lower value 1.01 | locus YLR058C, strain SHM2, stronger effect = lower value 0.998 | locus YLR102C, strain apc9, stronger effect = lower value 1.02 | locus YLR113W, strain HOG1, stronger effect = lower value 1.05 | locus YLR221C, strain rsa3, stronger effect = lower value 0.987 | locus YLR258W, strain gsy2, stronger effect = lower value 0.975 | locus YLR262C, strain YPT6 (second series), stronger effect = lower value 1.01 | locus YLR262C, strain YPT6, stronger effect = lower value 1.03 | locus YLR268W, strain sec22, stronger effect = lower value 0.992 | locus YLR320W, strain mms22, stronger effect = lower value 0.996 | locus YLR330W, strain CHS5, stronger effect = lower value 0.999 | locus YLR342W, strain FKS1 (second series), stronger effect = lower value 0.848 | locus YLR342W, strain FKS1, stronger effect = lower value 0.989 | locus YLR357W, strain rsc2, stronger effect = lower value 0.938 | locus YLR370C, strain arc18, stronger effect = lower value 0.96 | locus YLR371W, strain rom2, stronger effect = lower value 0.983 | locus YLR384C, strain iki3, stronger effect = lower value 0.995 | locus YLR418C, strain cdc73, stronger effect = lower value 0.988 | locus YML016C, strain PPZ1, stronger effect = lower value 0.998 | locus YML032C, strain rad52, stronger effect = lower value 0.988 | locus YML120C, strain ndi1, stronger effect = lower value 0.97 | locus YML124C, strain tub3, stronger effect = lower value 1.01 | locus YMR058W, strain fet3, stronger effect = lower value 0.965 | locus YMR078C, strain ctf18, stronger effect = lower value 1 | locus YMR125W, strain sto1, stronger effect = lower value 0.944 | locus YMR129W, stronger effect = lower value 0.983 | locus YMR205C, strain PFK2, stronger effect = lower value 0.989 | locus YMR223W, strain ubp8, stronger effect = lower value 0.985 | locus YMR231W, strain pep5, stronger effect = lower value 0.99 | locus YMR307W, strain GAS1, stronger effect = lower value 0.956 | locus YNL067W, strain RPL9B, stronger effect = lower value 0.991 | locus YNL071W, strain lat1, stronger effect = lower value 0.989 | locus YNL183C, strain NPR1, stronger effect = lower value 0.982 | locus YNL209W, strain ssb2, stronger effect = lower value 0.99 | locus YNL233W, strain BNI4, stronger effect = lower value 0.974 | locus YNL248C, strain rpa49, stronger effect = lower value 0.993 | locus YNL250W, strain rad50, stronger effect = lower value 1.01 | locus YNL271C, strain bni1, stronger effect = lower value 1.01 | locus YNL298W, strain CLA4, stronger effect = lower value 1.03 | locus YNL307C, strain MCK1, stronger effect = lower value 1.01 | locus YNL322C, strain KRE1 (second series), stronger effect = lower value 0.983 | locus YNR049C, strain mso1, stronger effect = lower value 0.968 | locus YNR052C, strain pop2, stronger effect = lower value 0.997 | locus YOL006C, strain TOP1, stronger effect = lower value 0.768 | locus YOL012C, strain htz1 1.03 | locus YOL147C, strain pex11, stronger effect = lower value 1.02 | locus YOR001W, strain rrp6, stronger effect = lower value 0.978 | locus YOR061W, strain CKA2, stronger effect = lower value 0.988 | locus YOR069W, strain VPS5, stronger effect = lower value 1 | locus YOR070C, strain gyp1, stronger effect = lower value 0.98 | locus YOR080W, strain dia2, stronger effect = lower value 0.974 | locus YOR083W, strain WHI5, stronger effect = lower value 0.952 | locus YOR106W, strain vam3, stronger effect = lower value 0.929 | locus YOR136W, strain idh2, stronger effect = lower value 1.03 | locus YOR144C, strain elg1, stronger effect = lower value 1.01 | locus YOR184W, strain ser1, stronger effect = lower value 1.02 | locus YOR231W, strain MKK1, stronger effect = lower value 1.05 | locus YOR265W, strain rbl2, stronger effect = lower value 0.989 | locus YOR270C, strain vph1, stronger effect = lower value 0.991 | locus YOR290C, strain snf2, stronger effect = lower value 0.941 | locus YOR316C, strain cot1, stronger effect = lower value 1.01 | locus YPL051W, strain arl3, stronger effect = lower value 0.984 | locus YPL055C, strain LGE1, stronger effect = lower value 0.96 | locus YPL078C, strain atp4, stronger effect = lower value 0.958 | locus YPL106C, strain sse1, stronger effect = lower value 0.929 | locus YPL240C, strain hsp82, stronger effect = lower value 0.981 | locus YPL241C, strain CIN2, stronger effect = lower value 0.997 | locus YPL256C, strain CLN2, stronger effect = lower value 1.03 | locus YPR119W, strain clb2, stronger effect = lower value 1.02 | locus YPR141C, strain kar3, stronger effect = lower value 1.01 | locus YPR163C, strain tif3, stronger effect = lower value 0.995 | locus YPR167C, strain met16, stronger effect = lower value 1.01 | strain wtn01, stronger effect = lower value 0.979
